# Compound activity (PubChem BioAssay)
# ALR inh = inhibitors of human ALR sulfhydryl oxidase, primary screen, biochemical, H2O2 detection, HRP-luminol luminescence, single point | FAD-linked sulfhydryl oxidase ALR (Homo sapiens), P55789 | inhibition, % (concentration not given with the values) | actives 3.8% (n = 290,000) | purified ALR, DTT oxidation;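 active = mean replicate inhibition above about 79%, with every replicate also reaching it, limit read from the data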
# NSD2 inh = NSD2 histone methyltransferase inhibitors, primary screen, biochemical, AlphaScreen, single concentration, set 2 | inhibition, % at 12.5 µM | NSD2 peptide methylation, 120 min | actives 0.54% (n = 310,000); in the data active = inhibition above about 50%
# Target sequence (O96028 whole entry, looked up): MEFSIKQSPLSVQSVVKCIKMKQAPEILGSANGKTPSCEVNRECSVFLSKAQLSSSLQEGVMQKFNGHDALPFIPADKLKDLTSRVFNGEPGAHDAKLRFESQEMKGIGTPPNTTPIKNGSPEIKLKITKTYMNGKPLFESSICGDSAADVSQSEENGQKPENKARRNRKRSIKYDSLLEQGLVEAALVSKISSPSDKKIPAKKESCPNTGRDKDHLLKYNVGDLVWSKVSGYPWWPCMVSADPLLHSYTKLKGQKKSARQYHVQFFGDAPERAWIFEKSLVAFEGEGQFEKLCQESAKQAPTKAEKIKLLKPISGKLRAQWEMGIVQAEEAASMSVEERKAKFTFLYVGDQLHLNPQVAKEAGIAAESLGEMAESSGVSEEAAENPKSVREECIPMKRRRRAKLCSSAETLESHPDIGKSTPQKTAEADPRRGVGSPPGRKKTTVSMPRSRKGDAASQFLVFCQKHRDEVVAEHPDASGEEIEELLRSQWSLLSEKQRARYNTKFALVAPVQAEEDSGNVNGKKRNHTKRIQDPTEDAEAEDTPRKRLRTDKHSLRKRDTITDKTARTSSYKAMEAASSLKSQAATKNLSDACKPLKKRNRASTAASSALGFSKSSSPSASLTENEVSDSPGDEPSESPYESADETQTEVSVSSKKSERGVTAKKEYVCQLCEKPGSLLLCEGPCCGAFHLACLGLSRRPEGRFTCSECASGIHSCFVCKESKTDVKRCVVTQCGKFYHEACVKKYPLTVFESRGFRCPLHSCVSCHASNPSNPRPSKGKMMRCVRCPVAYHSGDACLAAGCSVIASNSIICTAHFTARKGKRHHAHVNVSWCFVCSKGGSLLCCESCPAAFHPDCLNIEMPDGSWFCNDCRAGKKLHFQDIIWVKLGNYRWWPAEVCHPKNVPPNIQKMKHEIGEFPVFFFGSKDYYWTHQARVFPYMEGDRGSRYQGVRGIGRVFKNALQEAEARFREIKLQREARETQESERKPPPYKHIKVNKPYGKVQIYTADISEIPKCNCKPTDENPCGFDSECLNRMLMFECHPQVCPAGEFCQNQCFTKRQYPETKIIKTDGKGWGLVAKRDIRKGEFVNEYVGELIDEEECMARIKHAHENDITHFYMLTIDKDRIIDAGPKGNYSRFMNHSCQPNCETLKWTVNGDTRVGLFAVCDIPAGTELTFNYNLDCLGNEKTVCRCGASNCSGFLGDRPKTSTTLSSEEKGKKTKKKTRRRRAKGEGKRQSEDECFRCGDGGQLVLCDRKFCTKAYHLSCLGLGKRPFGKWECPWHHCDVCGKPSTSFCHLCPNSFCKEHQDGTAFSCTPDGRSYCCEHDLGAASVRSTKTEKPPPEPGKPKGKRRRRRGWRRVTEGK
# HIV Env fusion = inhibitors of HIV-1 Env-driven cell-cell fusion, primary screen, HeLa-JRFL effector, CEM21 target cells, luciferase; inhibition, % at 12.3 µM; actives 1.1% (n = 360,000); AID 651610, 2012;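 active = mean replicate inhibition score of at least 50 and every replicate individually at or above 50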;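 also: 0% = plate neutral controls and 100% = maraviroc near 300 nM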
# CASP6 VEID inh = human caspase-6 inhibitors, primary screen, biochemical, VEID-R110 fluorescence, single point, set 2; AID 686996, 2013; inhibition, % at 12.5 µM; purified caspase-6, Z-VEID-R110 cleavage fluorescence; P55212; actives 0.53% (n = 350,000);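 active = mean inhibition across replicates at least about 35%, with every replicate also reaching that limit, limit read from the data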;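 also: 0% = median of neutral control wells and 100% = no fluorescence left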
# F508del corr = F508del CFTR correction, initial screen, CFBE line, single point. activity (quench increase), % at 7.58 µM. CFBE cells, YFP halide quenching; stimulated with forskolin plus potentiator P3; % fluorescence drop versus neutral controls. actives 0.36% (n = 350,000);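 active = mean added fluorescence quench of at least 8% versus neutral control, with both replicates also reaching 8%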;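 also: cells transiently co-express mutant CFTR-F508del with the halide-sensitive YFP; corrector assay measuring rescue of mutant channel to the surface after 24 h compound exposure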
# PglD inh = C. jejuni PglD acetyltransferase inhibitors, primary screen, biochemical, DTNB colorimetric, single point; UDP-N-acetylbacillosamine N-acetyltransferase PglD (Campylobacter jejuni); purified PglD enzyme, DTNB colorimetric CoA detection; inhibition, % at 12.5 µM; actives 0.098% (n = 360,000); in the data active = inhibition above about 16%, passing the limit was not always enough
# * = called active by the depositor; ? = inconclusive; . = not tested or not shown; + = active, no number; [ ] = another dose, or the depositor's remark. The list is not random: actives were taken first. Their share in the collection is about 4.1%.
SMILES,ALR inh,NSD2 inh,HIV Env fusion,CASP6 VEID inh,F508del corr,PglD inh
COCCn1c(=NC(=O)CCS(=O)(=O)c2ccccc2)sc2cc(C(=O)OC)ccc21,5,.,-21,-1,-2,3
CC(=O)NC(=S)Nc1sc2c(c1C(N)=O)CCC(C)C2 (stereo unspecified),89*,1,-24,4,-2,.
CCN(CC)CCCN(C(=O)c1ccc(Br)cc1)c1nc(-c2ccc(OC)cc2)cs1,-12,3,17,-9,-1,2
Cc1ccc(S(=O)(=O)N[C@@H](Cc2ccccc2)C(=O)CCl)cc1,98*,.,.,5,0,2
Cc1ccc(C(=O)Nn2cnnc2)cc1Cl,81*,1,7,-1,0,3
CS(=O)(=O)c1ccc(C(=O)OCC(=O)NC(=O)Cc2ccccc2)cc1,-9,-3,.,2,1,4
CCOc1cc([N+](=O)[O-])cc(/C=N/NC(=O)c2c(-c3ccccc3)noc2C)c1O,-2,3,.,.,.,-6
CCCNC(=O)N1[C@H](C#N)[C@H](c2ccc(C#Cc3ccc(F)cc3)cc2)[C@@H]1CO,.,.,21[16.7 µM],0,8.4*,-2
NCCN1C(=O)S/C(=C\c2ccc3c(c2)OCO3)C1=O,92*,-1,31,-8,1,.
O=C(CC(=O)Nc1ccccc1[N+](=O)[O-])Nc1ccccc1[N+](=O)[O-],-9,-2,11,1,0,0
COc1cccc(NC(=O)c2ccc3c(c2)OCO3)c1,-12,-2,-37,1,-4,4
COCCCNC(=S)N/N=C/c1ccc(N(C)C)cc1,98*,4,-25,-1,1,.
C=CCOc1cccc(C(=O)N2CCCC(Nc3ccc4c(c3)OCCO4)C2)c1 (stereo unspecified),91*,6,12,-5,0,0
Nc1n[nH]c(N)c1N=Nc1ccccc1,95*,5,11,1,-1,.
COc1ccc(NC(=O)N(C)C[C@@H]2Oc3ccc(NC(=O)Cc4cn(C)c5ccccc45)cc3C(=O)N([C@@H](C)CO)C[C@H]2C)cc1,.,.,15[16.7 µM],-1,0,-2
CN(C)c1ccc(C2N(c3ccc(Cl)cc3)C(=O)C3CCCN32)cc1 (stereo unspecified),64,.,6,0,-2,-4
CN1c2ccc(-c3cccc(F)c3)cc2[C@H]2[C@H](CCN2C(=O)C2CC2)[C@@H]1CO,.,.,.,1,-1,-1
Nc1ccc(C(=O)N/N=C/c2sc(N3CCOCC3)nc2-c2ccccc2)cc1,?,1,-56,-3,.,-2
O=C(O)c1c[nH]c2c([N+](=O)[O-])cccc2c1=O,.,2,26,36*,-1,-8
O=C1c2sc3nc4n(c(=O)c3c2CCC1Br)CCCCC4 (stereo unspecified),82*,+,-381,.,.,7
C[C@@H]1CN([C@H](C)CO)C(=O)c2cc(-c3cccc(C(=O)N(C)C)c3)cnc2O[C@H]1CN(C)S(=O)(=O)c1cccc(F)c1,.,.,24[16.7 µM],-2,2,2
CO[C@@H]1CN(C)C(=O)c2ccc(NC(=O)C3CCC3)cc2OC[C@@H](C)N(Cc2ccncc2)C[C@@H]1C,.,.,.,9,1,1
C=CCN1c2ccccc2[C@]23C[C@@H](C(=O)OC)N(C(=O)c4ccc(Br)cc4)C2=NC(C(=O)OC)=C(C(=O)OC)[C@H]13,.,.,.,7,0,2
COc1cc2ccc(=O)oc2cc1O,98*,.,.,-3,-2,6
COc1ccc(/C=C/C(=O)NC(=S)NNC(=O)c2ccco2)cc1OC,85*,-1,-4,-2,-3,-1
SMILES,ALR inh,NSD2 inh,HIV Env fusion,CASP6 VEID inh,F508del corr,PglD inh
CC(C)CC#Cc1ccc2c(c1)O[C@@H](CN(C)C(=O)C1CCCCC1)[C@@H](C)CN([C@H](C)CO)S2(=O)=O,.,.,30[16.7 µM],1,5,3
CCC(C)/C(C)=N/NC(=O)c1ccc(COc2ccc(Cl)c(C)c2)cc1 (stereo unspecified),99*,-2,.,1,-5,.
O=C(Nc1cc(F)ccc1F)N1CC(=O)N2[C@H](CO)[C@@H](c3ccc(-c4ccc(F)cc4)cc3)[C@@H]2C1,.,.,.,-2,0,.
CCN(C[C@H]1N[C@@](CC)(C(=O)OC)[C@H]2C(=O)N(Cc3ccccc3)C(=O)[C@@H]12)S(=O)(=O)c1ccc(C)cc1,3,.,81*,1,-2,7
CCN1[C@@H]2c3ccc(C4=CCCC4)c(=O)n3C[C@@H]2[C@@H](CO)[C@@H]1C(=O)NCCCN(C)C,.,.,.,2,-3,.
C[C@@H]1CN([C@H](C)CO)C(=O)c2cc(C#C[C@@H](C)O)cnc2O[C@H]1CN(C)C(=O)CN1CCOCC1,.,.,-35[16.7 µM],2,-2,2
Cc1ccc(C(=O)CSc2nc(C)cc(=O)[nH]2)cc1,98*,0,-28,.,.,-2
CC1CC(C)CN(S(=O)(=O)c2ccc(F)c(C(=O)NC3CCCCC3C)c2)C1 (stereo unspecified),.,-1,-30,62*,1,-2
CN1[C@H](C(=O)NC2CCCC2)[C@@H](CO)[C@@H]2Cn3c(ccc(/C=C/c4ccccc4)c3=O)[C@@H]21,.,.,.,1,0,.
COC(=O)C[C@@H]1CC[C@H]2[C@@H](COc3ccc(NC(=O)c4cccc(Cl)c4)cc3C(=O)N2C)O1,.,.,1[16.7 µM],5,.,-1
Nc1ccccc1Sc1ccccc1[N+](=O)[O-],.,6,-4,.,.,.
CCOC(=O)c1ccc(Nc2sc(C(=O)c3cccc([N+](=O)[O-])c3)c(N)c2C#N)cc1,-2,-1,-106,-5,12*,-3
O=C(O)c1cccc(Cn2c(Cl)c(/C=N/Nc3ccccc3)sc2=O)c1,100*,19,.,.,.,.
COc1cccc(CN(Cc2ccccc2F)S(=O)(=O)c2ccc(S(=O)(=O)NCc3ccccc3)cc2)c1,0,-1,68*,.,.,.
O=C(Nc1ccc(F)cc1)c1ccccc1NC(=O)C1CC=CCC1C(=O)O (stereo unspecified),-8,-2,-19,37*,1,1
C[C@H]1CN([C@@H](C)CO)C(=O)c2cc(-c3ccccc3F)cnc2O[C@H]1CN(C)C(=O)C1CC1,.,.,-9[16.7 µM],-1,1,0
N#Cc1ccccc1Cn1c(=O)n(-c2ccc(CC(=O)NCc3ccco3)cc2)c(=O)c2sccc21,-2,.,8,0,-2,1
COc1cccc2[nH]c3c(N4CCc5ccccc5C4)ncnc3c12,-3,.,.,.,.,.
CN(C)CC(=O)N1CC2(C1)[C@H](c1ccccc1)[C@H](CO)N2Cc1ccccc1F,.,.,.,-3,-2,.
CCN(CCCNC(=O)Cn1cc2c(n1)CCCC2)c1cccc(C)c1,99*,.,6,1,3,2
